High-throughput results (PubChem BioAssay)
Rows were chosen to be rich in hits. Some 6.7% of all compounds tested hit in one or more screens of this group.
GDH-TPI inh = GDH-TPI coupled enzyme inhibition counter-screen; AID 588335; 1.2% of 360,000 active; inhibition, % at 4.8 µM; GDH-TPI coupled enzyme counterscreen, NADH absorbance; in the data active means inhibition above about 30%;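 further: 0% = DMSO wells and 100% = wells lacking the enzyme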
Anthrax LF prot = blocks Bacillus anthracis lethal factor protease. multiplex microsphere protease cleavage assay, LF. inhibition, % at 10 µM. 0.12% of 360,000 active. P15917; further: plate controls were buffer without enzyme for full effect and enzyme alone for no effect
BoNT F protease = inhibitors of Botulinum neurotoxin F light chain protease | AID 588497 | 0.22% of 360,000 active | inhibition, % at 10 µM | Multiplex microsphere protease cleavage assay, flow cytometry; in the data active means inhibition above about 35%, passing the limit was not always enough; inconclusive means no clear call, values can overlap the other calls; further: plate controls were buffer without enzyme for full effect and enzyme alone for no effect
FBA Mtb inh = inhibitors of M. tuberculosis fructose-bisphosphate aldolase. P9WQA3. purified M. tuberculosis FBA, fluorescence read-out. inhibition, % at 1 µM. 2.3% of 360,000 active. AID 588726; in the data active means inhibition above about 27%;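 further: 0% = vehicle and 100% = reference inhibitor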
Target sequence (P9WQA3 whole entry, looked up): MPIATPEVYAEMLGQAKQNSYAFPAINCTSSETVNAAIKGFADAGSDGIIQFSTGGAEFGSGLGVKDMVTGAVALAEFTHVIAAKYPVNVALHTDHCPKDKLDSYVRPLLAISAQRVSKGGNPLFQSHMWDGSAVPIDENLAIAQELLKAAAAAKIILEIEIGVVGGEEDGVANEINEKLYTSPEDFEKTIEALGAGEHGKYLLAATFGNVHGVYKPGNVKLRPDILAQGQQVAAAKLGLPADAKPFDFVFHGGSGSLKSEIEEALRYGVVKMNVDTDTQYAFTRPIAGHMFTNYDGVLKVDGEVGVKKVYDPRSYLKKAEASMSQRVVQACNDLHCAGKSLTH
BoNT A protease = BoNT A light chain protease inhibition; multiplex microsphere protease substrate cleavage, flow cytometry; inhibition, % at 10 µM; 0.17% of 360,000 active; further: plate controls were buffer without enzyme for full effect and enzyme alone for no effect
Autofluor counter = compound fluorescence in toxin protease inhibitor counterscreen; fluorescence intensity (concentration not given with the values); 3.1% of 360,000 active; compound autofluorescence counterscreen, microsphere flow cytometry; hits give high values; in the data active means fluorescence intensity above about 16000; inconclusive means no clear call, values can overlap the other calls
* marks the source's active call; other numbers are inactive results; ? = inconclusive; . = no result given; + = active, no number. Unless noted, no stated cut-off is given here; in the data, active means inhibition above about 30%; inconclusive means no clear call, values can overlap the other calls; inactive means below that.

SMILES	GDH-TPI inh	Anthrax LF prot	BoNT F protease	FBA Mtb inh	BoNT A protease	Autofluor counter
Cn1c(N)c(N=Nc2ccc(S(N)(=O)=O)cc2)c(=O)n(C)c1=O	12	-5	?	-1	-1	3885
CCOC(=O)c1c(C)[nH]c(C(=O)COC(=O)C2(C)CC2(Cl)Cl)c1C (stereo not drawn)	4	-1	-1	-2	0	23186*
CC(=O)c1ccc(-n2cc(C#N)c(=O)[nH]c2=O)cc1	1	1	?	3	-9	4804
CC(C)OP(=O)(OC(C)C)C(NC(=O)c1ccc(Br)cc1)c1ccccc1 (stereo not drawn)	-17	-1	-1	-1	-2	21425*
Fc1ccccc1CCNc1c2c(nc3ncnn13)CCCC2	-3	-6	-7	5	0	4110
Cc1cccc(NS(=O)(=O)c2ccc(C)c(C(=O)NC3CCN(Cc4ccccc4)CC3)c2)c1	5	3	18	1	9	30942*
COCCNC(=O)C1CCN(S(=O)(=O)c2c(C)noc2/C=C/c2cccs2)CC1	39*	5	2	0	1	3457
CC(C)OC(=O)CSc1nnc(-c2ccco2)n1N	5	-6	-15	-4	-2	6912
CC(C)[C@H](NC(=O)NCc1ccc(Cl)cc1)C(=O)O	-2	1	0	3	-2	23334*
CCNc1cc(Cl)nc(SC)n1	1	1	1	-2	0	4648
O=[N+]([O-])c1ccc(C=NN2CCOCC2)s1	0	4	0	-14	0	3603
O=C(NNc1cccc([N+](=O)[O-])c1)/C(=C\c1cccnc1)NC(=O)c1ccccc1	44*	4	?	1	0	4685
CCN(CCCNC(=O)c1c(C)cc(=O)oc1C)c1ccccc1	36*	-6	5	1	1	10261
CCOC(=O)c1nc(C)n(-c2cc(Cl)cc(Cl)c2)n1	-14	-10	6	0	6	17779*
CC1(C)CC2CC(C)(CN2S(=O)(=O)c2cccc(C(N)=O)c2)C1 (stereo not drawn)	-4	-8	2	-2	2	8747
CCc1cccc2c(C(=O)COC(=O)c3cnc(C)cn3)c[nH]c12	19	-15	-6	3	0	3163
CCC(C)NC(=O)NC(=O)CSc1nnc(-c2ccccc2F)n1C1CC1 (stereo not drawn)	-1	-4	4	-1	0	5330
c1ccc(CSc2nccc(-c3ccco3)n2)cc1	13	-16	?	0	-2	3518
Cn1cc(C(=O)NC2CCCCC2)c(=O)c2cc(S(=O)(=O)N3CCCC3)ccc21	5	9	-6	-3	-1	8988
CCOC(=O)c1c(-c2ccc(C)cc2)csc1NC(=O)CCN1CC(C)OC(C)C1 (stereo not drawn)	11	1	13	2	1	2005
CCNC(=S)N/N=C/c1ccc(C#N)cc1	39*	1	-3	-5	0	4344
CC1=C(C(=O)N2CCOCC2)CC(CC(=O)NCC2CCCCC2)C(=O)N1Cc1ccccc1 (stereo not drawn)	1	4	-1	0	0	4000
COC(=O)c1ccc2nc(C)cc(Nc3ccccc3C)c2c1	25	-10	0	-2	-1	6032
O=C1Cc2cc(S(=O)(=O)NCc3ccccc3Cl)cc3c2N1CCC3	2	2	5	1	1	5814
CCc1ccc(OCCCOc2ccc(C=O)cc2)cc1	0	-5	-8	-2	-1	11258
SMILES	GDH-TPI inh	Anthrax LF prot	BoNT F protease	FBA Mtb inh	BoNT A protease	Autofluor counter
O=C(Nc1ccc2c(c1)OCO2)N1CCN(c2ncccn2)CC1	5	0	2	-1	1	22918*
O=C(NCCN1C(=O)S/C(=C\c2ccccc2Cl)C1=O)C1=COCCO1	20	-3	7	2	2	5583
CSc1ccc(/C=N/NC(=O)c2cccs2)cc1	23	?	45*	1	0	3499
CC(=O)NCC(=O)OCC(=O)c1ccc(C)c(C)c1	0	-5	-4	0	-1	9982
O=C(Cc1csc(N2CCOCC2)n1)N/N=C/c1cccc(O)c1	0	0	5	-2	0	10213
CCOc1cc(C2Nc3ccccc3NC3=C2C(=O)CC(C)(C)C3)ccc1OC(C)=O (stereo not drawn)	43*	-22	?	0	?	3810
CCN1C(=O)CC(N2CCC(C(=O)OC)CC2)C1=O (stereo not drawn)	0	4	16	0	1	4205
COc1ccc(Cl)c(NC(=O)Nc2c(C)n(-c3ccccc3)c(=O)n2C)c1	7	-2	-11	3	0	2185
Cc1cc(C(=O)N/N=C/c2ccc[nH]2)no1	31*	-1	-5	-3	-2	7231
O=C(Cn1c(=O)[nH]c2ccsc2c1=O)NC1CCCCCC1	2	-4	-1	1	?	23444*
CN(Cc1ccccc1)C(=O)c1ccc(NC(=O)c2ccccc2)cc1	3	3	0	2	-1	5812
Cc1c(CC(=O)NCC(=O)NCC(=O)N[C@@H](Cc2ccccc2)C(=O)O)c(=O)oc2c(C)c(O)ccc12	12	3	-3	+	-1	5706
COc1ccc2nc(-c3ccccc3)cc(C(=O)N3CCC3)c2c1	10	-17	-47	149*	2	3470
O=C(Cc1c(C(=O)O)[nH]c2ccccc12)NC1CCCC1	-1	2	1	6	1	4358
CCc1c(C)c2cc(Cl)c(O)c(CN(C)C)c2oc1=O	32*	1	-7	.	?	17210*
COCCOC(=O)/C(=C/c1ccc(OC(=O)c2ccccc2)cc1)C(C)=O	10	3	3	31*	1	2397
CC1(C)CC(=O)C(C=Nc2ccc3c(c2)OCO3)=C(O)C1	54*	-9	-25	1	-4	12565
O=C(NC1CCCCC1)C1CCCN(c2nnnn2-c2ccccc2)C1 (stereo not drawn)	6	-3	-6	5	?	17148*
COc1cccc(C2=N/C(=C\N(C)C)C(=O)O2)c1	37*	-2	19	0	2	4783
O=C1NC(=S)S/C1=C\c1cccc([N+](=O)[O-])c1	33*	3	-2	-5	0	3562
CCn1c(=N)c(C(=O)NC)cc2c(=O)n3cccc(C)c3nc21	11	-2	9	+	1	2507
COc1cccc(Nc2nnc(Cc3cccnc3)c3ccccc23)c1	11	12	6	3	0	2936
COCC(=O)Nc1nc2n(n1)C(c1ccc(Cl)cc1)CC(c1ccc(OC)cc1)N2 (stereo not drawn)	-11	0	-8	26	0	2935
O=C(NCC1CCCO1)c1cc2ccccc2[nH]1 (stereo not drawn)	5	0	-8	14	0	2549
CCOC(=O)NC(NC(=S)Nc1ccccc1[N+](=O)[O-])C(Cl)(Cl)Cl (stereo not drawn)	10	-1	-10	-1	-1	8984
COc1ccc(CCNC(=O)C(=O)NCc2ccc(C(C)C)cc2)cc1OC	4	-3	-5	6	?	24221*
CCOC(=O)N1CCN(Cc2nc3c(c(=O)[nH]c(=O)n3C)n2Cc2cc(C)ccc2C)CC1	-3	2	2	-2	?	20382*
